In PubChem BioAssay AID1159580 (chemical genetic matrix, 2015):
Values joined by “and” are separate entries in the source; they are usually repeats but may differ in a detail not shown here. Equal values may be shown once. Among all 5,500 compounds or so, about 2,000 (36%) were called active. Another 18% or so got no clear call; they are omitted. Cut-off read from the data, not from the text of the source: active = normalized growth mostly below about 0.91 (no sharp cut-off); inconclusive = no clear call, values can overlap the other calls; inactive = mostly above about 0.92. This is one part of the list.

Assay: chemical genetic growth profiling, strain panel (AID 1159580);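 note: tested at 20 µM; growth read once vehicle control cultures reached saturation at 30 °C; 1 = growth at the plate median or of vehicle wells; lower values mean less growth of the strain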
Conditions: growth OD
[1] = S. cerevisiae deletion strains, locus YAL013W, strain DEP1, hits give low values
[2] = S. cerevisiae deletion strains, locus YAL040C, strain CLN3, hits give low values
[3] = S. cerevisiae deletion strains, locus YCL061C, strain MRC1 (second series), hits give low values
[4] = S. cerevisiae deletion strains, locus YDR150W, strain NUM1, hits give low values
[5] = S. cerevisiae deletion strains, locus YDR363W, strain ESC2, hits give low values
[6] = S. cerevisiae deletion strains, locus YER002W, strain NOP16, hits give low values
[7] = S. cerevisiae deletion strains, locus YGR229C, strain SMI1, hits give low values
[8] = S. cerevisiae deletion strains, locus YHR030C, strain SLT2, hits give low values
[9] = S. cerevisiae deletion strains, locus YHR079C, strain IRE1, hits give low values
[10] = S. cerevisiae deletion strains, locus YJL095W, strain BCK1, hits give low values
[11] = S. cerevisiae deletion strains, locus YJR066W, strain TOR1, hits give low values
[12] = S. cerevisiae deletion strains, locus YLR113W, strain HOG1, hits give low values
[13] = S. cerevisiae deletion strains, locus YMR307W, strain GAS1, hits give low values
[14] = S. cerevisiae deletion strains, locus YNL175C, strain NOP13, hits give low values
[15] = S. cerevisiae deletion strains, locus YNL183C, strain NPR1, hits give low values
[16] = S. cerevisiae deletion strains, locus YNL197C, strain WHI3, hits give low values
[17] = S. cerevisiae deletion strains, locus YNL224C, strain SQS1, hits give low values
[18] = S. cerevisiae deletion strains, locus YOR083W, strain WHI5 (second series), hits give low values
[19] = S. cerevisiae deletion strains, locus YOR231W, strain MKK1, hits give low values
[20] = S. cerevisiae deletion strains, locus YPL055C, strain LGE1, hits give low values
[21] = S. cerevisiae deletion strains, locus YPL256C, strain CLN2, hits give low values

Measured: normalized growth

C[N+](C)(C)CCCCCC[N+](C)(C)C
inactive: [1] 1.01 | [2] 0.978 and 0.988 | S. cerevisiae deletion strains, locus YBR021W, strain FUR4, hits give low values 0.997 | S. cerevisiae deletion strains, locus YBR229C, strain ROT2, hits give low values 0.995 | S. cerevisiae deletion strains, locus YCL029C, strain bik1, hits give low values 0.988 | [3] 1.01 and 1 | S. cerevisiae deletion strains, locus YDL035C, strain GPR1, hits give low values 1 | S. cerevisiae deletion strains, locus YDL074C, strain BRE1, hits give low values 1.07 | S. cerevisiae deletion strains, locus YDL101C, strain DUN1, hits give low values 0.993 | S. cerevisiae deletion strains, locus YDL134C, strain PPH21, hits give low values 0.98 | S. cerevisiae deletion strains, locus YDL185W, strain tfp1, hits give low values 0.984 | S. cerevisiae deletion strains, locus YDL192W, strain arf1, hits give low values 0.98 | S. cerevisiae deletion strains, locus YDR101C, strain arx1, hits give low values 1.03 | [4] 1 and 0.998 | S. cerevisiae deletion strains, locus YDR162C, strain NBP2, hits give low values 0.985 | S. cerevisiae deletion strains, locus YDR318W, strain mcm21, hits give low values 0.984 | [5] 1.01 and 0.998 | S. cerevisiae deletion strains, locus YDR388W, hits give low values 0.982 | S. cerevisiae deletion strains, locus YDR502C, strain sam2, hits give low values 0.985 | S. cerevisiae deletion strains, locus YEL061C, strain CIN8, hits give low values 0.993 | [6] 1.03 and 1 | S. cerevisiae deletion strains, locus YER110C, hits give low values 0.979 | S. cerevisiae deletion strains, locus YER155C, strain BEM2, hits give low values 0.998 | S. cerevisiae deletion strains, locus YER167W, strain BCK2, hits give low values 0.994 | S. cerevisiae deletion strains, locus YGL078C, strain dbp3, hits give low values 0.981 | S. cerevisiae deletion strains, locus YGL086W, strain mad1, hits give low values 1.02 | S. cerevisiae deletion strains, locus YGL248W, strain PDE1, hits give low values 1 | S. cerevisiae deletion strains, locus YGR078C, strain PAC10, hits give low values 1.03 and 0.99 | S. cerevisiae deletion strains, locus YGR135W, strain pre9, hits give low values 0.95 | [7] 0.99 | S. cerevisiae deletion strains, locus YGR252W, strain gcn5, hits give low values 0.948 | [8] 0.987 and 1.05 | S. cerevisiae deletion strains, locus YHR079C, strain IRE1 (second series), hits give low values 0.993 | [9] 1.04 | S. cerevisiae deletion strains, locus YHR094C, strain hxt1, hits give low values 0.987 | S. cerevisiae deletion strains, locus YHR129C, strain ARP1, hits give low values 0.988 | S. cerevisiae deletion strains, locus YHR200W, strain rpn10, hits give low values 0.989 | S. cerevisiae deletion strains, locus YIL066C, strain RNR3, hits give low values 0.994 | S. cerevisiae deletion strains, locus YIL073C, strain SPO22, hits give low values 0.953 | S. cerevisiae deletion strains, locus YIL125W, strain kgd1, hits give low values 1 | S. cerevisiae deletion strains, locus YIR030C, strain dcg1, hits give low values 0.985 | [10] 1 and 1.05 | S. cerevisiae deletion strains, locus YJL134W, strain LCB3, hits give low values 0.989 | S. cerevisiae deletion strains, locus YJL168C, strain set2, hits give low values 1 | S. cerevisiae deletion strains, locus YJL187C, strain SWE1 (second series), hits give low values 0.999 | S. cerevisiae deletion strains, locus YJR043C, strain POL32, hits give low values 1 | [11] 0.96 | S. cerevisiae deletion strains, locus YJR075W, strain HOC1, hits give low values 0.998 and 1.01 | S. cerevisiae deletion strains, locus YKL009W, strain mrt4, hits give low values 0.99 | S. cerevisiae deletion strains, locus YKL068W, hits give low values 0.988 | S. cerevisiae deletion strains, locus YKL085W, strain MDH1 (second series), hits give low values 0.998 | S. cerevisiae deletion strains, locus YKL085W, strain MDH1, hits give low values 0.998 | S. cerevisiae deletion strains, locus YKL190W, strain CNB1, hits give low values 1.01 | S. cerevisiae deletion strains, locus YKR001C, strain vps1, hits give low values 1 | S. cerevisiae deletion strains, locus YLR039C, strain RIC1, hits give low values 1 | S. cerevisiae deletion strains, locus YLR058C, strain SHM2, hits give low values 0.987 | S. cerevisiae deletion strains, locus YLR102C, strain apc9, hits give low values 0.987 | [12] 1.1 | S. cerevisiae deletion strains, locus YLR262C, strain YPT6, hits give low values 0.97 | S. cerevisiae deletion strains, locus YLR268W, strain sec22, hits give low values 0.99 | S. cerevisiae deletion strains, locus YLR330W, strain CHS5, hits give low values 0.99 | S. cerevisiae deletion strains, locus YLR342W, strain FKS1 (second series), hits give low values 0.976 | S. cerevisiae deletion strains, locus YLR371W, strain rom2, hits give low values 0.988 | S. cerevisiae deletion strains, locus YLR418C, strain cdc73, hits give low values 0.946 | S. cerevisiae deletion strains, locus YML016C, strain PPZ1, hits give low values 0.99 | S. cerevisiae deletion strains, locus YML032C, strain rad52, hits give low values 1 | S. cerevisiae deletion strains, locus YML124C, strain tub3, hits give low values 0.995 | S. cerevisiae deletion strains, locus YMR078C, strain ctf18, hits give low values 0.983 | S. cerevisiae deletion strains, locus YMR223W, strain ubp8, hits give low values 0.964 | S. cerevisiae deletion strains, locus YMR263W, strain SAP30, hits give low values 1.01 and 0.998 | [13] 0.96 and 1.01 | S. cerevisiae deletion strains, locus YNL067W, strain RPL9B, hits give low values 1.01 | S. cerevisiae deletion strains, locus YNL128W, strain TEP1, hits give low values 0.992 and 1.01 | S. cerevisiae deletion strains, locus YNL153C, strain GIM3, hits give low values 1.03 and 1.01 | [14] 0.99 and 1.02 | [15] 1.01 | [16] 0.999 and 1.02 | [17] 0.994 and 1.04 | S. cerevisiae deletion strains, locus YNL233W, strain BNI4, hits give low values 1.01 | S. cerevisiae deletion strains, locus YNL250W, strain rad50, hits give low values 0.957 | S. cerevisiae deletion strains, locus YNL271C, strain bni1, hits give low values 0.984 | S. cerevisiae deletion strains, locus YNL298W, strain CLA4, hits give low values 0.981 | S. cerevisiae deletion strains, locus YNL307C, strain MCK1, hits give low values 0.985 | S. cerevisiae deletion strains, locus YNL322C, strain KRE1, hits give low values 0.998 and 0.995 | S. cerevisiae deletion strains, locus YNR052C, strain pop2, hits give low values 0.987 | S. cerevisiae deletion strains, locus YOL006C, strain TOP1, hits give low values 1.06 | S. cerevisiae deletion strains, locus YOL012C, strain htz1 1.51 | S. cerevisiae deletion strains, locus YOL147C, strain pex11, hits give low values 0.99 | S. cerevisiae deletion strains, locus YOR061W, strain CKA2, hits give low values 0.995 | S. cerevisiae deletion strains, locus YOR069W, strain VPS5, hits give low values 0.987 | [18] 0.968 and 0.999 | S. cerevisiae deletion strains, locus YOR136W, strain idh2, hits give low values 0.994 | S. cerevisiae deletion strains, locus YOR144C, strain elg1, hits give low values 0.993 | S. cerevisiae deletion strains, locus YOR184W, strain ser1, hits give low values 0.988 | [19] 1.09 | S. cerevisiae deletion strains, locus YOR316C, strain cot1, hits give low values 0.988 | [20] 1.04 | [21] 1.05 | S. cerevisiae deletion strains, locus YPR119W, strain clb2, hits give low values 0.997 | S. cerevisiae deletion strains, locus YPR141C, strain kar3, hits give low values 0.98 | S. cerevisiae deletion strains, locus YPR163C, strain tif3, hits give low values 1.01 | S. cerevisiae deletion strains, locus YPR167C, strain met16, hits give low values 0.983 | S. cerevisiae deletion strains, strain wtn01, hits give low values 0.982 | S. cerevisiae strains, strain wild type, hits give low values 0.995

C[N+](C)(C)CCCCCCCCCC[N+](C)(C)C
inactive: [1] 1 | [2] 1 | [3] 1 | [4] 0.989 | [5] 1.02 | [6] 0.995 | [7] 1.04 | [8] 0.973 | [9] 1.01 | [10] 1 | [11] 0.963 | [12] 1.01 | [13] 0.998 | [14] 1.01 | [15] 0.948 | [16] 1.03 | [17] 0.983 | [18] 0.95 | [19] 0.995 | [20] 1.02 | [21] 1.12
